Only a selection was taken, and hits are over-represented in it overall.
HSV replic up: increases HSV replication in cells | HSV replication augmentation in cells, fold increase | maximum fold increase | hit rate 0.005% among 220,000 | AID 1956; in the data active = maximum fold increase above about 1.5; inconclusive = no clear call, values can overlap the other calls; tested in PC3 cells
Insulin prom up: MIN6 insulin promoter up-regulation; z-score at 5 µM; MIN6 insulin promoter-GFP reporter, high-content imaging; hits give high values; hit rate 0.3% among 190,000;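 active = z-score above 3 at 5 µM with at least 500 cells counted in the well; inconclusive = wells under 500 cells, flagged as cytotoxic or low count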
ROMK mod: human ROMK K+ channel modulation, primary screen; P48048; Tet-inducible ROMK, thallium flux fluorescence; actives lie on both sides; B-score at 10 µM; hit rate 2% among 130,000; AID 1918;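 active = signal ratio slope over the read window, or its plate-corrected B-score, at least 3 SD from the plate mean, either direction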;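 note: B-score of the F/F0 ratio slope over 7 to 12 s after thallium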
Target sequence (P48048 whole entry, looked up): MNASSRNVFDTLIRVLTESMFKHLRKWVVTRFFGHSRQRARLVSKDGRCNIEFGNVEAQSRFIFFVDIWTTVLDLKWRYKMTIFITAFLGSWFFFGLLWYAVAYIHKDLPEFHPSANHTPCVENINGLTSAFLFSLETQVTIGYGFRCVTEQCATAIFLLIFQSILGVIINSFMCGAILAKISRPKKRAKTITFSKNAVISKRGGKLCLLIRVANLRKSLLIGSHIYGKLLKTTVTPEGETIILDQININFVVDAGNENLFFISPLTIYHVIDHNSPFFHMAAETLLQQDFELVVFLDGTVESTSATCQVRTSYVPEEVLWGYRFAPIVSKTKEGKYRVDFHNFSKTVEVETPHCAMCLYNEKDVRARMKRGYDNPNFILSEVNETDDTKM
INS promoter inh: TRM-6 insulin promoter activity inhibition; inhibition, % at 2 µM; TRM-6 cells (human fetal islet line), insulin promoter-eGFP reporter, imaging; reporter expression induced with tamoxifen; hit rate 0.9% among 130,000; AID 1273;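 active = inhibition above the mean plus 3 SD, with well images judged a real hit on visual review, cut at about 60% in these data, passing the limit was not always enough; inconclusive = inhibition over the cutoff but images rejected on review; inactive = inhibition not above the cutoff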
TbHK1 inh: T. brucei hexokinase 1 inhibition | hit rate 0.11% among 220,000 | recombinant TbHK1, G6PDH-coupled NADH A340 | inhibition, % at 10 µM;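 active = inhibition of 50% or more in the single-dose primary screen; inactive = inhibition below 50%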
ROMK retest: human ROMK channel modulation, retest confirmation | shares compounds with ROMK mod | ROMK thallium flux, fluorescence ratio; hits give low values | normalized thallium flux (F/F0 slope) at 10 µM | hit rate 54% among 3,000 | AID 1917;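 active = Flux at 10 µM at least 3 SD below or above vehicle control mean in one or both replicates; inconclusive = no clear call, values can overlap the other calls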
The depositor's hits bear a star; i = inactive; ? = inconclusive; nt = no result shown.

SMILES | HSV replic up | Insulin prom up | ROMK mod | INS promoter inh | TbHK1 inh | ROMK retest
CC1CCc2cc(F)ccc2N1C(=O)CSc1nnc2c(n1)[nH]c1ccc(F)cc12 (stereo not given) | i | -0.02 | nt | -20.0 | 1.8 | nt
COc1cc(C(=O)N/N=C/c2cc([N+](=O)[O-])cs2)cc(OC)c1OC | nt | 1.28 | 4.12* | -375.0 | -30.5 | 0.0878
CN(Cc1ccccc1)C(=O)C1CCCN(Cc2cccc(Cl)c2)C1 (stereo not given) | i | -0.06 | -0.673 | -92.9 | 2.0 | nt
O=C(O)c1cc(N2N=C(C(F)(F)F)/C(=C/C=C/c3ccco3)C2=O)ccc1Cl | i | nt | -5.27* | 40.0 | 15.8 | 0.049*
Cc1cc(NC(=O)CN2C(=O)/C(=C/c3cccc(Br)c3)SC2=S)no1 | i | -0.19 | -4.22* | 36.4 | -17.8 | 0.0809
Cc1cccc(NC(=O)c2nc[nH]c2C(=O)N[C@@H](Cc2ccccc2)C(=O)OCc2ccccc2)c1 | i | -0.36 | nt | nt | -23.6 | nt
CC(=O)c1ccc2cccc3c2c1N=CN3C | nt | nt | nt | -130.0 | -5.7 | 0.049*
COC(=O)/C=C1\SC(=NC(=O)c2cccc(Cl)c2)NC1=O | nt | 0.44 | nt | 11.5 | -6.3 | 0.0515*
CCCCCCCCCCOC(=O)C[N+](C)(C)C/C=C(/C)Cl | i | -0.92 | nt | -39.3 | 3.0 | 0.0572*
CCn1cc(C(=O)O)c(=O)c2cnc(N3CCN(C(=S)Nc4ccccc4C(F)(F)F)CC3)nc21 | i | nt | -0.695 | nt | -5.1 | nt
NNC(=O)/C=C/c1ccc(Cl)cc1Cl | i | 0.43 | 2.26* | 5.0 | 3.3 | 0.0764
O=C(Cn1nnc2ccccc2c1=O)N[C@@H](Cc1c[nH]c2ccccc12)C(=O)O | i | -0.03 | 0.377 | 31.0 | 23.1 | nt
O=C(Cc1n[nH]c(=O)c2ccccc12)OCC(=O)c1ccc2c(c1)OCCO2 | i | -0.68 | 3.6* | nt | 2.1 | 0.0832
CCc1nnc(NC(=O)CSc2nnc(-c3ccc(OC)cc3)n2C)s1 | i | 0.82 | -0.52 | 18.4 | 3.2 | nt
O=c1cc(/C=C/c2c(F)cccc2Cl)[nH]c2ccccc12 | i | nt | nt | nt | -4.1 | nt
COc1ccc(N=Cc2c(O)c3ccccc3n2C(C)=O)cc1 | ? | 1.77 | nt | nt | -17.6 | 0.0335*
COc1ccc(OC)c(CN2CCN(Cc3cccc4ccccc34)CC2)c1 | i | 1.01 | -3.89* | nt | 4.8 | 0.0499*
COC(=O)c1c(C)nc(C)c2c(=O)oc3ccccc3c12 | i | nt | nt | -10.7 | 3.3 | ?
Clc1ccc(-c2ccc(/C=N/Nc3cc(N4CCOCC4)nc(N4CCOCC4)n3)o2)cc1 | i | -1.5 | -4.01* | -10.5 | -23.7 | 0.0581*
COc1cc(C(=O)Nc2nc(C)c(Cc3ccc4c(c3)OCO4)s2)cc(OC)c1OC | i | -0.65 | 2.6* | -66.7 | -8.4 | 0.11*
CN(C)CCn1nnc2c(=O)oc3ccccc3c21 | i | 0.21 | 0.1 | nt | -2.8 | nt
Cc1cnc(C)c(N2CCC(C(=O)NCc3cccs3)CC2)n1 | i | nt | 0.399 | 0.0 | -18.8 | nt
O=C(CCSc1ccc(Br)cc1)Nc1cccnc1 | i | -0.31 | -0.31 | nt | -3.8 | nt
CCOc1ccccc1NC(=O)C(NCC1(N2CCCCC2)CCCCC1)c1ccccc1 (stereo not given) | nt | -1.21 | -3.44* | -128.6 | 14.0 | 0.0642*
COC(=O)c1[nH]c2ccc(F)cc2c1NS(=O)(=O)c1ccc(OC)cc1 | i | 0.45 | 2.25 | -57.1 | -5.4 | 0.092
SMILES | HSV replic up | Insulin prom up | ROMK mod | INS promoter inh | TbHK1 inh | ROMK retest
O=C(CCSc1nnc(-c2ccncc2)o1)Nc1cccc2ccccc12 | i | nt | nt | 0.0 | 4.3 | nt
Cc1ccc(C(=O)N(C)CC(=O)Nc2ccc(F)c(F)c2F)o1 | i | nt | -1.04 | 14.3 | 2.3 | nt
CCNc1sc(C(=O)OCC)c(N)c1C#N | i | -0.73 | 0.73 | 54.5 | -15.6 | nt
COc1ccc(-c2noc(C3CCCN(C(=O)Nc4ccccc4F)C3)n2)cc1 (stereo not given) | i | -0.54 | -1.69 | nt | -1.9 | nt
CCC1(CC)Cc2ccccc2-c2nc(NCCCO)[nH]c(=O)c21 | i | 0.09 | -2.94 | nt | -10.7 | nt
CCOC(=O)c1ccc(N2N=C(C)/C(=C/C=C/c3ccco3)C2=O)cc1 | i | 0.39 | 0.415 | 42.9 | -9.8 | nt
Cc1cc(C2N=C(N)Nc3nc4ccccc4n32)c(C)n1-c1ccccc1Cl (stereo not given) | i | 0.07 | -5.05* | 9.7 | 9.7 | 0.0593*
COC(=O)C1C(=O)C2=C(CC1C)NC(C)=C(C(=O)OCCOc1ccccc1)C2c1ccc(C)o1 (stereo not given) | i | -0.95 | -3.95* | -7.9 | -14.9 | 0.0658*
COc1ccc(C(=O)Nc2ccnc(-c3cccnc3)n2)cc1 | i | 0.19 | 4.37* | 15.4 | 9.0 | 0.104*
CCCCOC(=O)Cn1c(=N)n(CCN2CCOCC2)c2ccccc21 | i | nt | nt | 40.9 | 2.9 | nt
CCCCSc1nnc(CNC(=O)C23CC4CC(CC(C4)C2)C3)n1Cc1ccccc1 | nt | -0.2 | nt | nt | 9.3 | nt
Cc1cc(NC(=O)C23CC4CC(CC(C4)C2)C3)n[nH]1 | i | 0.32 | -0.0562 | nt | 4.0 | nt
N#CC1(c2ccc(NC(=O)c3ccccc3)cc2)CCCC1 | i | 0.23 | 2.34* | nt | -5.3 | 0.0938
CCOc1cc(/C=C(\C#N)C(=O)Nc2ccccc2[N+](=O)[O-])ccc1OCc1cccc2ccccc12 | i | nt | 0.0228 | 45.0 | -5.3 | nt
CCN(CC)CCNC(=O)c1[nH]c2ccc(OCc3ccccc3)cc2c1C | i | 0.58 | -4.96* | -61.5 | 2.9 | 0.0626*
Cn1c(N)c(C(=O)COC(=O)c2ccc(S(=O)(=O)N3CCCCC3)cc2)c(=O)n(C)c1=O | i | 0.35 | -0.411 | nt | 6.0 | nt
CC1(C)NC(=O)N(CCCCOc2ccc(Cl)cc2C=O)C1=O | i | 0.56 | 3.85* | nt | 1.1 | 0.0922
CN=c1scc(C)n1/N=C/c1ccc(O)cc1O | i | -0.17 | nt | 18.2 | -18.3 | ?
Cc1ccc(NS(=O)(=O)c2ccc(-c3csc(C)n3)s2)c(C)c1 | i | -0.31 | -11.2* | nt | -5.5 | 0.0743
O=C(CSCC(=O)N1CCCCC1)Nc1nc(-c2ccc(Cl)s2)cs1 | i | -0.46 | nt | nt | 0.3 | ?
c1ccc(COCCN2CCN(CCOCc3ccccc3)CC2)cc1 | i | 0.05 | -0.795 | -43.3 | -1.7 | nt
CN(C)CCCN=C(NO)c1ccc(Cl)cc1Cl | i | nt | 0.169 | nt | -11.8 | nt
CC1CCCN(c2ccc(C(=O)Nc3cccnc3)cc2[N+](=O)[O-])C1 (stereo not given) | i | -0.36 | 0.33 | nt | -2.3 | nt
CC(C)=NNC(=O)c1c(O)c2ccccc2[nH]c1=O | i | 1.23 | nt | nt | -14.4 | nt
CC(=O)CSc1nc2cc3c(cc2cc1C#N)OCCO3 | nt | 0.18 | -3.26* | -346.1 | -5.9 | 0.0543*
O=C(N[C@@H](Cc1ccccc1)C(=O)OCc1ccccc1)c1nc[nH]c1C(=O)N1CCc2ccccc2C1 | ? | 0.75 | nt | nt | -2.0 | nt
